Potency data for 30 molecules are collected here from PubChem BioAssay (NCATS).

The structures appear in SMILES notation. Results filed as inconclusive are left out. Entries that show only a call come without a potency. Calls of active or inactive are those of the source. Unless noted, the call rests on the fitted dose curve; in most records, active means well fitted curve in the direction sought with a large enough effect; inconclusive means small, poorly fitted or top-dose-only effect, or another doubt; inactive means no such curve, though single readings can be large; an effect the other way counts as inactive or inconclusive.

Chain of Cytochrome P450 2C9 (Homo sapiens) (P11712 whole entry, looked up): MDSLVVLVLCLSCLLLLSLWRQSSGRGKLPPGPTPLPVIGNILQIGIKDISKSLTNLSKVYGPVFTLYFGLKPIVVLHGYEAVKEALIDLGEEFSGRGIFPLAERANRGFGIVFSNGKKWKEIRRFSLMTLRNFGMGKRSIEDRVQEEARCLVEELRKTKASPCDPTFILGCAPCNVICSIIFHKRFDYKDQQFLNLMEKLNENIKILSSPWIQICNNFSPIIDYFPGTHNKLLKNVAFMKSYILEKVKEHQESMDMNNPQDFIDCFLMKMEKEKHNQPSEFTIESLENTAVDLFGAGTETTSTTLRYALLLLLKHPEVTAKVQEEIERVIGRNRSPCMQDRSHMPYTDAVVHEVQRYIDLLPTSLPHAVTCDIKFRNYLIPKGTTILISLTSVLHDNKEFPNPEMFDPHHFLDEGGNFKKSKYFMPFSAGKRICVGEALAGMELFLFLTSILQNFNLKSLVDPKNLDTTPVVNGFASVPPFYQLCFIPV

The target of one assay is Calcium and integrin-binding protein 1 (Homo sapiens) (UniProt Q99828). Briefly: Primary qHTS for Identification of Calcium Integrin Binding Protein 1 (CIB1) Competitor (AID 1508620).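 Further: GST tagged CIB1 binding a fluorescein labelled alphaIIb integrin peptide tracer; top concentration of the series differs between compounds.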 The settings on record: CIB1-GST / FITC-alphaIIb peptide fluorescence polarization; series mostly up to 114 µM. In outline: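 Fluorescence polarization competition: CIB1-GST (1 uM final) preincubated with compound 15 min at room temperature, then FITC-labeled alphaIIb peptide (100 nM final) added for another 15 min. Polarization read at Ex 480/Em 540.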
Chain of Calcium and integrin-binding protein 1 (Homo sapiens) (Q99828 whole entry, looked up): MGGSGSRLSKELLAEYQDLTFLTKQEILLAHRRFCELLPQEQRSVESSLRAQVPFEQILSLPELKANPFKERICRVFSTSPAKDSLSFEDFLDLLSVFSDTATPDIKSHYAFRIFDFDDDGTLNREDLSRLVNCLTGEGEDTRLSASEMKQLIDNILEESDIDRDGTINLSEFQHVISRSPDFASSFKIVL
On the technique in general: In qHTS, concentration-response curves come from the screen itself.
For the molecule `CCNC(=O)Nc1ccc(-c2nc3c(c(N4CCOCC4C)n2)CCN(C2COC2)C3)cc1` (stereo not given), the Potency entry was “inactive”.

As for `COc1cc(C(=O)O)ccc1NC(=O)C1NC(CC(C)(C)C)C(C#N)(c2ccc(Cl)cc2F)C1c1cccc(Cl)c1F` (stereo not given), the Potency result is “inactive”.

On to `OC1C=C2C3CN(Cc4cc5c(cc43)OCO5)C2CC1O` (stereo not given), for which the Potency entry was “inactive”.

With `CC(C)CCNC(=O)c1ccc2c(c1)nc(Nc1n[nH]c3ccc(-c4ccccc4OC(F)(F)F)cc13)n2C1CCC(O)CC1` (stereo not given), the Potency entry is “inactive”.

As for `CC(C)(C)c1ccc(C(=O)Nc2cc(Cl)c(Br)cc2C(=O)O)cc1`, the Potency result is “inactive”.

With `COc1cc2c(cc1OC)CN(C(=O)/C=C/c1c(-c3ccccc3)n(C)c3ncccc13)CC2`, the Potency result is “inactive”.

As to `CN(c1ccc(NC(=O)Nc2ccccc2)cc1)S(=O)(=O)c1cnn(-c2ccc(F)cc2)c1`, the Potency result was “inactive”.

For the molecule `CCCCNc1ncc(-c2ccc(CN3CCOCC3)cn2)c(NC2CCC(O)CC2)n1` (stereo not given), the Potency entry is “inactive”.

With `CCCC(=O)C1(c2ccccc2)CCN(C(=O)[C@@H](Cc2ccc(OC)cc2)NC(=O)[C@@H](N)Cc2cncn2C)CC1`, the Potency entry was “inactive”.

For `CNc1nc(NCc2ccc(NS(C)(=O)=O)cc2Cl)cc(-c2ccccn2)n1`, the Potency result was “inactive”.

For the molecule `CC(C)c1cc(-c2ccc(F)c3ccccc23)nc(N)n1`, the Potency entry was “inactive”.

On to `COc1cc(C(C)=O)c(OC)c2c1OC(C)(C)C=C2`, for which the Potency result is “inactive”.

Regarding `CC(=O)NC(C(=O)O[C@H]1CCC(C)(C)[C@@H]2CC=C3C(=O)OCC3(O)[C@@]12C)C(C)C` (stereo not given in full), the Potency result is “inactive”.

Take `COc1cccc(-c2cn(-c3ccc(CCN4CCC(O)CC4)cc3)c3ncnc(N)c23)c1`: the Potency result was “inactive”.

For the molecule `S=C(c1ccc(-c2ccc(Cl)c(Cl)c2)o1)N1CCCCC1`, the Potency entry was “inactive”.

On to `C=CC(C)(O)CC/C=C(/C)COC(=O)C(C)C1CCC(C)(C=C)O1` (stereo not given), for which the Potency result is “inactive”.

`CC[C@@H](C)Nc1cc(C(=O)NC2CC3CC[C@@H](C2)N3c2ccc(C(=O)C3CC3)cn2)c(C)cc1C(N)=O` (stereo not given in full): the Potency result is “inactive”.

For the molecule `CC(C)=CCCC1(C)/C=C/C(OC(=O)C=C(C)C)C(C)(O)/C=C/C(=O)/C(CO)=C\C1` (stereo not given), the Potency entry was “inactive”.

For `COc1cc(NC(=O)c2cccc(-n3cc(NC(=O)Nc4cccc(C)c4)cn3)c2)cc(OC)c1OC`, the Potency entry was “inactive”.

`C1=C/COCc2cc(ccc2OCCN2CCCC2)Nc2nccc(n2)-c2cccc(c2)COC/1`: the Potency entry is “inactive”.

For `COC(=O)CC[C@@H](C)C1CCC2C3CCC4C[C@H](OC(C)=O)CCC4(C)C3C[C@H](O)C21C` (stereo not given in full), the Potency entry is “inactive”.

For the molecule `Cc1cc(OCCCS(C)(=O)=O)cc(C)c1-c1cccc(COc2ccc3c(c2)OCC3CC(=O)O)c1` (stereo not given), the Potency result was “inactive”.

As for `NC(=O)c1cccc2[nH]c(-c3ccc(C4CCCN4)cc3F)nc12` (stereo not given), the Potency entry was “inactive”.

`C=C(C)[C@@H]1CC[C@]2(C(=O)O)CC[C@]3(C(=O)O)[C@H](CCC4[C@@]5(C)CCC(=O)C(C)(C)C5CC[C@]43C)C12` (stereo not given in full): the Potency entry was “inactive”.

For the molecule `CN1CC2CN(c3ccc4oc5ccccc5c(=O)c4c3)CC2C1` (stereo not given), the Potency entry was “inactive”.

Take `C/C=C/C=C/C(=O)O[C@@H]1C=C2COC(=O)[C@]2(O)[C@@]2(C)CCCC(C)(C)[C@H]12`: the Potency result is “inactive”.

In the case of `CCOc1ccc(-n2c([C@@H](C)N(Cc3cccnc3)C(=O)Cc3ccc(OC(F)(F)F)cc3)nc3ncccc3c2=O)cc1`, the Potency entry was “inactive”.

The next assay addresses Cytochrome P450 2C9 (Homo sapiens) (UniProt P11712). Briefly: Cytochrome P450 family 2 subfamily C member 9 (CYP2C9) small molecule antagonists: luciferase biochemical (cell-free) qHTS assay (AID 1645842; active means well fitted curve in the direction sought with a large enough effect in the repeat runs; an effect the other way counts as inactive or inconclusive; further: nearly all actives have a fitted effect of over 55% in size; further: potency means the concentration at half of the fitted maximal effect). The settings on record: P450-Glo CYP2C9 enzyme assay, luciferin luminescence; series mostly up to 57.4 µM. In outline: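 Luminescence, after 20 min with luciferin detection reagent, reflected CYP2C9 turnover during a 1 h NADPH-driven reaction at 37C. Enzyme-substrate mix contained 0.4% bovine serum albumin and was preincubated with compound 10 min at room temperature.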
`Cn1cc(-c2ccc3c(c2)CCN3C(=O)Cc2cccc(C(F)(F)F)c2)c2c(N)ncnc21`: the Potency was 12 µM (active).

Consider `Cc1cc(-c2cc(OC(=O)c3ccccc3)ccc2Cl)cc2nnc(Nc3ccc(OCCN4CCCC4)cc3)nc12`, for which the Potency result was “inactive”.

Turning to `CC1(C(=O)Nc2ccc(F)nc2)CCCN1c1nc(Nc2cc(C3CC3)[nH]n2)c2cccn2n1` (stereo not given), the Potency is 10.7 µM (active).

As to `CCNC(=O)Nc1ccc(-c2nc3c(c(N4CCOCC4C)n2)CCN(C2COC2)C3)cc1` (stereo not given), the Potency was 16.9 µM (active).

For `CC(C)CCNC(=O)c1ccc2c(c1)nc(Nc1n[nH]c3ccc(-c4ccccc4OC(F)(F)F)cc13)n2C1CCC(O)CC1` (stereo not given), the Potency was 9.52 µM (active).

Turning to `CC(C)(C)c1ccc(C(=O)Nc2cc(Cl)c(Br)cc2C(=O)O)cc1`, the Potency was 16.9 µM (active).

Turning to `COc1cc2c(cc1OC)CN(C(=O)/C=C/c1c(-c3ccccc3)n(C)c3ncccc13)CC2`, the Potency was 0.268 µM (active).

`CN(c1ccc(NC(=O)Nc2ccccc2)cc1)S(=O)(=O)c1cnn(-c2ccc(F)cc2)c1`: the Potency was 0.425 µM (active).

`CCCCNc1ncc(-c2ccc(CN3CCOCC3)cn2)c(NC2CCC(O)CC2)n1` (stereo not given): the Potency entry is “inactive”.

For `CCCC(=O)C1(c2ccccc2)CCN(C(=O)[C@@H](Cc2ccc(OC)cc2)NC(=O)[C@@H](N)Cc2cncn2C)CC1`, the Potency is 19 µM (active).

With `CNc1nc(NCc2ccc(NS(C)(=O)=O)cc2Cl)cc(-c2ccccn2)n1`, the Potency was 2.68 µM (active).

In the case of `CC(C)c1cc(-c2ccc(F)c3ccccc23)nc(N)n1`, the Potency was 4.25 µM (active).

For the molecule `S=C(c1ccc(-c2ccc(Cl)c(Cl)c2)o1)N1CCCCC1`, the Potency was 3.38 µM (active).

As for `COc1cc(NC(=O)c2cccc(-n3cc(NC(=O)Nc4cccc(C)c4)cn3)c2)cc(OC)c1OC`, the Potency is 2.68 µM (active).

With `Cc1cc(OCCCS(C)(=O)=O)cc(C)c1-c1cccc(COc2ccc3c(c2)OCC3CC(=O)O)c1` (stereo not given), the Potency result is “inactive”.

`NC(=O)c1cccc2[nH]c(-c3ccc(C4CCCN4)cc3F)nc12` (stereo not given): the Potency is 10.7 µM (active).

`CN1CC2CN(c3ccc4oc5ccccc5c(=O)c4c3)CC2C1` (stereo not given): the Potency result is “inactive”.

As for `CCOc1ccc(-n2c([C@@H](C)N(Cc3cccnc3)C(=O)Cc3ccc(OC(F)(F)F)cc3)nc3ncccc3c2=O)cc1`, the Potency was 0.952 µM (active).
